RORgamma inh – inhibitors of mouse ROR gamma transcriptional activity; 310,000 tested, 5.4% active; Potency, µM (titrated, usually from 53.6 µM), for the others: top-dose activity change, negative = inhibition, most hits filed as inhibitors; Drosophila S2 Gal4-RORgamma UAS-luciferase reporter, 20 h; P51450; further: nearly all actives have a fitted effect of over 60% in size
Target sequence (P51450 whole entry, looked up, the tested form may be a part): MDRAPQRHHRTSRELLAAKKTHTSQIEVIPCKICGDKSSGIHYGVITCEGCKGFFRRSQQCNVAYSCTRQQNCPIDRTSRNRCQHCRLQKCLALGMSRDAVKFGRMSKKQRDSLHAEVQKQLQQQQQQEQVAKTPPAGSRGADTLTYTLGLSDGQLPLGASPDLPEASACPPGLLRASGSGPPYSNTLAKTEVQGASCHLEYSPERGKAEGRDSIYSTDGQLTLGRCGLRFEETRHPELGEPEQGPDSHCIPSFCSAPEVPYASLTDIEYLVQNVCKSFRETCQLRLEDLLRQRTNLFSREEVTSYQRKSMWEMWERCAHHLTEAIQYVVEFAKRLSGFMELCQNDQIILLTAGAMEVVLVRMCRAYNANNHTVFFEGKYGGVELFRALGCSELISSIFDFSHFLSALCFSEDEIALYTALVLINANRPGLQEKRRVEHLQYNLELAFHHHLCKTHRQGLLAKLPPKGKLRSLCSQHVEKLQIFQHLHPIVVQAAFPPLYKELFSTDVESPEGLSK
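Drosophila Schneider cells stably carrying a metallothionein-driven Gal4 DBD–ROR gamma fusion and a UAS-Photinus luciferase reporter were exposed to compound for 1 hr, then induced with copper sulfate (700 uM final) for 20 hr at ambient temperature before luminescence reading.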
TDP1 cell CPT – DT40-hTDP1 cell growth loss with CPT; chicken DT40 Tdp1-/-;hTDP1 cells + 20 nM CPT, ATP luminescence, 48 h; Potency, µM (top dose mostly 46.2 µM), without a hit: top-dose activity change, negative = growth inhibition, most hits filed as inhibitors; 420,000 tested, 12% active; further: nearly all actives have a fitted effect of over 55% in size
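Cell growth measured by CellTiter-Glo luminescence after a minimum 48 h, 37 C compound exposure with 20 nM CPT in Tdp1-knockout DT40 cells stably expressing hTDP1, seeded 400/well; qHTS titration format.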
DT40 TDP1 no CPT – qHTS for Inhibitors of human tyrosyl-DNA phosphodiesterase 1 (TDP1): qHTS in cells in absence of CPT; DT40 Tdp1-/- hTDP1 cells, no CPT, ATP luminescence, 48 h; Potency, µM (top dose mostly 46.2 µM), for inactives: at the highest dose activity change, negative = growth inhibition, most hits filed as inhibitors; 420,000 tested, 15% active; AID 686978, 2013; further: nearly all actives have a fitted effect of over 55% in size
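Growth kinetics read by CellTiter-Glo luminescence after ≥48 hr at 37 °C. Cells: DT40 Tdp1-/- stably carrying human TDP1, 400 per well, compound exposure in the absence of CPT (DMSO vehicle).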
Gal4-VP16 FLuc – counter-screen for ROR gamma inhibitors: Gal4-VP16 reporter. 310,000 tested, 3.5% active. Drosophila S2 Gal4-VP16 UAS-luciferase, luminescence, 20 h. AID 2546. Potency, µM (series often up to 53.6 µM), for inactives: at the top dose activity, negative = inhibition, actives largely listed as inhibitors;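 further: Gal4-VP16 expression switched on by copper sulfate through the metallothionein promoter; nearly all actives have a fitted effect of over 50% in size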
TDP1 inh – blocks human tyrosyl-DNA phosphodiesterase 1; AID 485290; recombinant TDP1, AlphaScreen DNA substrate cleavage; Potency, µM (titrated, usually from 130 µM), for the others: top-dose activity change, negative = inhibition, most hits filed as inhibitors; 350,000 tested, 0.28% active; further: nearly all actives have a fitted effect of over 40% in size
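Here, a 5' biotin and 3' phosphotyrosine-FITC DNA oligonucleotide reports Tdp1 activity: intact substrate bridges AlphaScreen beads, while cleavage leaves a 3' phosphate and drops signal. All incubations at room temperature.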
An asterisk follows results filed as active; ? = inconclusive; . = no result shown; [ ] = remark or other dose. Only some compounds are listed: those with a hit (about 19% of all), similar ones and a draw of the others. The call rests on the fitted dose curve; in most records, active means well fitted curve in the direction sought with a large enough effect; inconclusive means small, poorly fitted or top-dose-only effect, or another doubt; inactive means no such curve, though single readings can be large; an effect the other way counts as inactive or inconclusive. On the % scale 0 is the no-effect control and ±100 the full control effect; potency means the concentration at half of the fitted maximal effect.

SMILES	RORgamma inh	TDP1 cell CPT	DT40 TDP1 no CPT	Gal4-VP16 FLuc	TDP1 inh
CC(C)CN1CC[C@@]2(CCCN(S(=O)(=O)c3ccccc3)C2)C1	-12%	-2%	-22%	-16%	.
Cc1ccc(Nc2cc(C)nc3nc(C)nn23)cc1	-15%	0%	-4%	-10%	7%
CCOC(=O)C1=C(C)Nc2[nH]c(=O)[nH]c(=O)c2C1c1cccs1 (stereo not given)	7%	8%	-2%	-1%	4%
Cc1ccccc1NCC(=O)Nc1cc(S(=O)(=O)N2CCCCC2)ccc1C	.	?	21µM*	.	2%
CCCOC(=O)c1ccc(Oc2cn[nH]c2-c2ccc(OCC)cc2O)cc1	10µM*	?	?	?	7%
CSc1ccc(CNc2ccccn2)cc1	-10%	-3%	?	10%	8%
CCCSc1ccc([C@@H]2[C@H]3C(=O)N(C)C(=O)[C@H]3[C@]3(C(=O)OC)CCCN23)cc1OC	.	-3%	-15%	.	0%
Cc1ccc(C)c(CSC2=NCCN2C(=O)Cc2ccc([N+](=O)[O-])cc2)c1	?	?	18µM*	-4%	6%
Cc1ccc(-c2cn3c(n2)sc2cc(C(=O)NCCCN4CCCCC4)ccc23)cc1	.	1.3µM*	1.3µM*	.	-3%
CC(=O)Nc1sc(C)c(C)c1C(=O)OCC(=O)Nc1ccccc1C(F)(F)F	.	8%	?	.	.
CCOC(=S)SCc1cn2ccccc2n1	?	0%	-14%	4%	7%
COc1cccc(COCC(O)Cn2cnc3cc(C)c(C)cc32)c1 (stereo not given)	0%	?	?	3%[10 µM]	3%
CSCCC(NS(=O)(=O)c1ccc2c(c1)oc(=O)n2C)C(=O)N1CCN(c2cccc(Cl)c2)CC1 (stereo not given)	.	?	21µM*	.	-1%
COc1cccc2cc(-c3nnc(-c4ccc(Cl)cc4)o3)c(=O)oc12	.	?	-4%	.	-3%[12.3 µM]
Cc1cccc(NC(=S)N/N=C/c2c[nH]c3ccccc23)c1	2.5µM*	2.6µM*	2.6µM*	5.6µM*	11%
COc1cc(N/N=C/c2ccc(N(C)C)cc2)ncn1	?	-30%	?	?	4%
CCOc1ccc(NC(=O)c2nc(SCc3ccccc3F)ncc2Cl)cc1	.	-9%	-23%	.	.
Cc1cc(C)n(CCNC(=O)c2cc(COc3ccc4ncccc4c3)on2)n1	?	21µM*	21µM*	?	.
COc1ccc(-c2coc3c(C)c4oc(=O)c(CCC(=O)O)c(C)c4cc23)cc1	22%	4%	?	-2%	.
N/C(=N\OC(=O)c1ccc2ccccc2c1)c1ccccn1	4.5µM*	?	?	7.9µM*	4%
COc1ccc(F)cc1CN1CCN(CC(=O)Nc2ccccc2C(=O)NC2CC2)CC1	.	?	?	.	1%
CCCC1(CCC)NC(=O)N(CC(=O)c2cc(C)n(-c3ccc4c(c3)OCO4)c2C)C1=O	39%	?	21µM*	0%	11%
Cn1ccnc1C(=O)c1cc(SCC(=O)NCc2ccccc2)nc2ccccc12	15%	6.5µM*	5.2µM*	-12%	3%
Nc1nnc(CC2=CCCCC2)s1	-26%	-10%	9%	-1%	0%
CCOc1ccc(NS(=O)(=O)c2ccc(OCC(=O)NCc3ccncc3)cc2)cc1	-13%	4%	-19%	0%	5%
CN(C)c1cc(NC(=O)CNC(C)(C)C)c(O)c2c1C[C@H]1C[C@H]3[C@H](N(C)C)C(=O)C(C(N)=O)=C(O)[C@@]3(O)C(=O)C1=C2O	.	10%	4%	.	.
CCOC(=O)C1CCN(c2nc3ccccc3nc2Cl)CC1	.	0%	-11%	.	3%
O=S(=O)(c1ccccc1)N1CCN(c2ccnc3cc(Cl)ccc23)CC1	?	16µM*	?	?	0%
